Hits are enriched below; roughly 7.8% of the tested compounds scored in any of these assays.
HCMV antiviral: inhibitors of human cytomegalovirus; 410,000 tested, 4.5% active; HFF cells, HCMV-luciferase reporter, 72 h; hits give low values; activity change, negative = inhibition, % at 57.5 µM; AID 1259415; in the data active = activity change below about -60%; inconclusive = no clear call, values can overlap the other calls; inactive = above about -39%
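Steps: HFFs plated, 16 h 37C; compounds added; HCMV-luciferase added to MOI 1 PFU/cell; 72 h 37C; OneGlo reagent, 5 min room temperature; luminescence read, normalized to controls.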
VACV mCherry inh: inhibitors of vaccinia virus infection (mCherry reporter signal); 310,000 tested, 0.63% active; Vaccinia virus mCherry reporter infection, fluorescence; AID 720579; Potency, µM (titrated, usually from 36.5 µM), for the others: at the top dose activity change, negative = inhibition, actives largely listed as inhibitors; calls by dose curve; tested in A549 cells; also: potency is read from the fitted curve at half-maximal effect; nearly all actives have a fitted effect of over 35% in size
MARV entry inh: Marburg virus entry inhibition | Marburg virus pseudotyped entry inhibition, cell reporter | Potency, µM (highest dose often 37.8 µM), for the others: top-dose activity change, negative = inhibition, most hits filed as inhibitors | 300,000 tested, 1.8% active | AID 540276; calls by dose curve; tested in HEK293 cells; also: potency is read from the fitted curve at half-maximal effect
Lassa entry inh: inhibitors of Lassa virus binding or cell entry; Lassa virus pseudotype entry inhibition, cell reporter; Potency, µM (highest dose often 37.9 µM), inactives show at the top dose activity change, negative = inhibition, hits mostly inhibitors; 300,000 tested, 1.2% active; AID 540256; calls by dose curve; tested in HEK293 cells; also: potency is read from the fitted curve at half-maximal effect; nearly all actives have a fitted effect of over 50% in size
VACV Venus inh: vaccinia inhibition (Venus reporter); 330,000 tested, 0.46% active; Potency, µM (titrated, usually from 36.5 µM), for inactives: at the highest dose activity change, negative = inhibition, hits mostly inhibitors; AID 720580; Vaccinia virus Venus reporter expression, fluorescence; calls by dose curve; tested in A549 cells; also: potency is read from the fitted curve at half-maximal effect; nearly all actives have a fitted effect of over 30% in size
HCV inhibitor: blocks hepatitis C virus. Huh7.5.1 HCVcc-Cre infection, luciferase reporter, 44 h. Potency, µM (series often up to 41.8 µM), for inactives: at the top dose activity change, negative = inhibition, usual class: inhibitors. 340,000 tested, 3.4% active; active = well fitted inhibition curve with a large enough effect; inconclusive = small, poorly fitted or top-dose-only effect, or another doubt; inactive = no such curve, though single readings can be large or run the other way; also: potency is read from the fitted curve at half-maximal effect
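Cells seeded at 1,000/well and cultured 4 h, then compounds added followed by HCVcc-Cre virus (~0.5 moi). After 44 h further culture, luciferase substrate was added, plates held 15 min at room temperature, and luminescence read for 15 sec.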
Starred values were filed as active, the others as inactive; [ ] = dose if it differs, or a comment. % is scaled to controls: 0 for no effect and ±100 for the full control effect.

Screening CS(=O)(=O)N(CC(=O)NCCc1ccccc1)c1cc(C(F)(F)F)ccc1Cl returned HCMV antiviral 5, VACV mCherry inh inactive, MARV entry inh -2%[46.1 µM], Lassa entry inh -11%[46.1 µM] and VACV Venus inh -16%.
Screening Cc1cc(C)cc(OCC(=O)Nc2nc3c(s2)CC(C(C)(C)C)CC3)c1 (stereo not drawn) returned HCMV antiviral -3, VACV mCherry inh -21%, MARV entry inh -5%[46.1 µM], Lassa entry inh inconclusive and VACV Venus inh 4%.
Screening O=C(Nc1cccc(-c2nc3cccnc3s2)c1)c1cccc(Br)c1 returned HCMV antiviral -67*, VACV mCherry inh -12%, MARV entry inh 3%[46.1 µM], Lassa entry inh -13%[46.1 µM] and VACV Venus inh -8%.
COc1ccc(CN2CCC(C(=O)Nc3ccc(Oc4cccnc4)cc3)CC2)cc1 was read as HCMV antiviral -75*, VACV mCherry inh inconclusive, MARV entry inh inconclusive, Lassa entry inh inconclusive, VACV Venus inh -19% and HCV inhibitor inconclusive.
Nc1ccc(Nc2nc(-c3ccncc3)cs2)cc1 was read as HCMV antiviral -99*, VACV mCherry inh -21%, MARV entry inh inconclusive, Lassa entry inh inconclusive, VACV Venus inh -12% and HCV inhibitor 7.9µM*.
For C=CCN(c1ccccc1OC)S(=O)(=O)c1cccc(C(=O)OCC(=O)c2c[nH]c3ccccc23)c1 the results were HCMV antiviral -35, VACV mCherry inh -16%, MARV entry inh inconclusive, Lassa entry inh 9.2µM*, VACV Venus inh -24% and HCV inhibitor inconclusive.
CCCn1ccc2c(OCC(=O)Nc3ccccc3C(=O)OCC)cccc2c1=O was read as HCMV antiviral 8, VACV mCherry inh inconclusive, Lassa entry inh -19%[46.1 µM] and VACV Venus inh -28%.
Cc1cccc(N2CCN(S(=O)(=O)c3cc(C(=O)Nc4ccc(Oc5ccccc5)cc4)ccc3F)CC2C)c1 (stereo not drawn) was read as HCMV antiviral -64*, VACV mCherry inh -20%, Lassa entry inh inconclusive and VACV Venus inh -29%.
For CCCCCCCCCCCCCCC[C@@H](O)[C@H](CO)NC(=O)CCCCCCC the results were VACV mCherry inh inactive[3.33 µM] and VACV Venus inh -6%[3.33 µM].
`O=C(NCCc1ccncc1)c1ccc2nc(Cc3cccc(Cl)c3)oc2c1` gave HCMV antiviral -70*, VACV mCherry inh -6%, MARV entry inh -9%, Lassa entry inh 6%, VACV Venus inh -17% and HCV inhibitor -7%.
Screening CCCCn1c(NC(=O)c2ccccc2)nc2ccccc21 returned HCMV antiviral -27, VACV mCherry inh inactive, MARV entry inh inconclusive, Lassa entry inh inconclusive, VACV Venus inh -23% and HCV inhibitor 13µM*.
Screening CCOc1cc(CNCc2ccccc2)ccc1OCC(=O)NC1CCCCC1 returned HCMV antiviral 40, VACV mCherry inh -5%, MARV entry inh inconclusive, Lassa entry inh -19%, VACV Venus inh -20% and HCV inhibitor 2.5µM*.
Cn1c(NCc2cccc(Cl)c2)nc2ccccc21 was read as HCMV antiviral 26, VACV mCherry inh -17%, MARV entry inh -10%[46.1 µM], Lassa entry inh -4%[46.1 µM] and VACV Venus inh -13%.
Screening O=C(Oc1nsnc1N1CCCCC1)N1CCOCC1 returned HCMV antiviral 10, VACV mCherry inh 14µM*, MARV entry inh -24%, Lassa entry inh 3%, VACV Venus inh inconclusive and HCV inhibitor 5%.
`C(=Cc1cccnc1)c1ccncc1` gave HCMV antiviral -26, VACV mCherry inh inactive, MARV entry inh -10%[46.1 µM], Lassa entry inh -2%[46.1 µM], VACV Venus inh -3% and HCV inhibitor -3%.
For Cc1cccc(C(=O)NC(=S)Nc2cccc3nc(C)ccc23)c1 the results were HCMV antiviral -21, VACV mCherry inh inactive, MARV entry inh -10%, Lassa entry inh inconclusive and VACV Venus inh -27%.
`O=S1(=O)CCO[C@H]2CCCC[C@@H]2N1Cc1ccccc1` gave VACV mCherry inh inactive and VACV Venus inh -7%.
For COCCNC(=S)N/N=C(\C)c1ccc2cc(OC)ccc2c1 the results were HCMV antiviral -75*, VACV mCherry inh inconclusive, MARV entry inh inconclusive, Lassa entry inh 8.2µM*, VACV Venus inh -24% and HCV inhibitor inconclusive.
Screening CCCCn1c(SCc2ccccc2C)nc2ccsc2c1=O returned HCMV antiviral 88, VACV mCherry inh -11%, Lassa entry inh -12%[46.1 µM] and VACV Venus inh -2%.
For Cc1cc(C)c(C(=O)/C=C/c2ccc(C(C)C)cc2)c(=O)[nH]1 the results were HCMV antiviral -103*, VACV mCherry inh 5µM*, MARV entry inh inconclusive, Lassa entry inh inconclusive, VACV Venus inh inconclusive and HCV inhibitor -10%.
Cc1cccc(C)c1NC(=O)C(C(C)C)N1C(=O)C(=O)c2ccccc21 (stereo not drawn) was read as HCMV antiviral 33.
For COc1ccc(CCNC(=O)CSc2n[nH]c(-c3ccccc3Cl)n2)cc1OC the results were HCMV antiviral 4, VACV mCherry inh -13%, Lassa entry inh -3%[46.1 µM] and VACV Venus inh -17%.
Screening Clc1ccc(-n2nnnc2-c2ccccc2)cc1 returned HCMV antiviral 3, MARV entry inh 9%, Lassa entry inh 12% and HCV inhibitor 15%.
COc1ccccc1N1CCN(S(=O)(=O)c2cc(C(=O)Nc3ccc(Oc4ccccc4)cc3)ccc2F)CC1 was read as HCMV antiviral -67*, VACV mCherry inh -3%, Lassa entry inh inconclusive and VACV Venus inh -24%.
Screening Cc1ccc(S(=O)(=O)N(C)c2ccc(C(=O)NCC3CCCO3)cc2)cc1 (stereo not drawn) returned HCMV antiviral -102*, MARV entry inh 2%, Lassa entry inh -7% and HCV inhibitor 14%.
CCOC(=O)C1(CC2CCCCO2)CCN(Cc2cc3ccccc3[nH]2)CC1 (stereo not drawn) was read as HCMV antiviral -27, VACV mCherry inh 2.5µM*, MARV entry inh inconclusive, Lassa entry inh 10µM*, VACV Venus inh inconclusive and HCV inhibitor inconclusive.
For COc1ccc(-n2ncc(C(=O)NCCCN3CCCCC3)c2C2CCN(C(=O)OC(C)(C)C)CC2)cc1 the results were HCMV antiviral active, VACV mCherry inh -16%, Lassa entry inh -17%[46.1 µM] and VACV Venus inh -22%.
`CCOC(=O)c1cc2c(=O)n3ccccc3nc2n(CC(C)C)c1=NC(=O)COc1ccc(Cl)cc1` gave HCMV antiviral 13, VACV mCherry inh -24%, MARV entry inh -3%[46.1 µM], Lassa entry inh 20%[46.1 µM] and VACV Venus inh -17%.
Screening Cc1cc(C)n(CCc2nc3c4ccccc4nc(N4CCN(c5ccc(F)cc5)CC4)n3n2)n1 returned HCMV antiviral -15, VACV mCherry inh -20%, MARV entry inh 0%[46.1 µM] and VACV Venus inh -10%.
CCn1cc(Cl)c(C(=O)Nc2ccc3c(c2)OCCO3)n1 was read as HCMV antiviral 56, VACV mCherry inh -1%, MARV entry inh 10µM*, Lassa entry inh inconclusive, VACV Venus inh -10% and HCV inhibitor -14%.
Screening COc1cc(OC)c(NC(=O)CN2CCCN(Cc3ccccc3C)S2(=O)=O)cc1Cl returned HCMV antiviral 11, VACV mCherry inh -2%, Lassa entry inh -6%[46.1 µM] and VACV Venus inh -2%.

Assay outcomes: PubChem, National Center for Advancing Translational Sciences (NCATS)
